Compound activity: PubChem, Broad Institute
Compounds with a hit are over-represented: about 0.46% of the library has one in this group of screens.
ERp5 inh – inhibitors of human ERp5. Q15084. ERp5 insulin aggregation, absorbance 650 nm, 90 min. inhibition, % at 9.99 µM. 350,000 tested, 0.05% active;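 active means mean replicate inhibition above about 25%, with every replicate also reaching it, limit read from the data, passing the limit was not always enough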
PGC1a acetyl inh – modulators of PGC1a acetylation; U2OS PGC1a acetylation, AlphaScreen anti-acetyl-lysine; with virally co-expressed GCN5 acetyltransferase; inhibition, % at 15.6 µM; 350,000 tested, 0.17% active; AID 651687;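 active means every replicate shows inhibition of at least 40%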;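 further: 0% = neutral control wells and 100% = positive control wells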
PDI inh – PDI (human) enzyme inhibition; inhibition, % at 10 µM; P07237; 350,000 tested, 0.052% active; PDI insulin aggregation turbidity, A650, 90 min; AID 588391;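 active means mean inhibition across replicates of 30% or more, whatever share of single replicates reach that level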
Target sequence (P07237 whole entry, looked up): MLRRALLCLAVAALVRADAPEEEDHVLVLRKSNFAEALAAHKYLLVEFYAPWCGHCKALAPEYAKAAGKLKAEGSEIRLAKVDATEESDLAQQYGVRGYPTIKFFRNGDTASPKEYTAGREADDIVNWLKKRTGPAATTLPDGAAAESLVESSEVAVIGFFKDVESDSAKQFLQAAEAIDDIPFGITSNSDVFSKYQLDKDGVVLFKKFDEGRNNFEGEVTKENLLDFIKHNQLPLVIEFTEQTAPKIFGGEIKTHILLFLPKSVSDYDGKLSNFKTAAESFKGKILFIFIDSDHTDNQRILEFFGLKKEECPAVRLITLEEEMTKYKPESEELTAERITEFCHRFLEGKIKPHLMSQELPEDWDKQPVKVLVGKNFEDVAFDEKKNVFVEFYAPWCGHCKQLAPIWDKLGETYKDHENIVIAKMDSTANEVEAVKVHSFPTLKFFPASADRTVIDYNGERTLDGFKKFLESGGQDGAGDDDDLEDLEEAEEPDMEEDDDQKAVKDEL
PglD inh – blocks C. jejuni PglD acetyltransferase activity; inhibition, % at 12.5 µM; purified PglD enzyme, DTNB colorimetric CoA detection; AID 602405; 360,000 tested, 0.098% active; in the data active means inhibition above about 16%, passing the limit was not always enough
CaV13 FRET inh – Primary screen for inhibitors of IQ motif and Ca2+-dependent inactivation inhibitor domain binding in CACNA1D, Förster resonance energy transfer in living cells, …. 340,000 tested, 0.098% active. HEK cells, CFP/YFP FRET ICDI-IQ, plate reader, 10 min; percent FRET-ratio fall versus neutral wells. inhibition, % at 12.3 µM;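 active means mean replicate inhibition of at least 30% and at least 1% of replicates passing that level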;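 further: 0% = median of the neutral control wells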
ERAP1 inh – inhibitors of human ERAP1 aminopeptidase. AID 652197. inhibition, % at 10.7 µM. recombinant ERAP1, Leu-AMC fluorescence, 60 min. 340,000 tested, 0.15% active;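 active means mean replicate inhibition of at least 30%, or all replicates individually reaching that 30% level; inactive means mean below 30% and not every replicate reaching it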;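 further: 0% = neutral control wells and 100% = L-leucinethiol positive control wells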
* = called active by the depositor; ? = inconclusive; . = no result given; + = active, no number; ! = repeats disagree.

SMILES	ERp5 inh	PGC1a acetyl inh	PDI inh	PglD inh	CaV13 FRET inh	ERAP1 inh
Cc1cc(F)ccc1-c1cc(C(=O)NCC2CCCCC2)[nH]n1	1.6	1.2	7.2	5.3	-6.8	-0.9
COCC#Cc1ccc([C@@H]2[C@H](CO)N3CCCCN(S(=O)(=O)c4ccccc4F)C[C@@H]23)cc1	2.5	1.6	.	2.9	.	0.4
CCn1c(/C=C/c2ccccc2)nc2ccccc21	.	-7.4	-2.6	-6.9	-3.4	.
CN1/C(=C\C(=O)c2cccnc2)C(C)(C)c2ccccc21	-1.4	.	4.2	.	-1.5	0.5
COCC(=O)N1CC2(C1)CN(Cc1ccccc1F)[C@H](CO)c1[nH]c3cc(OC)ccc3c12	33.6*	15.6	.	.	.	5.2
C[C@@H]1CCCCO[C@@H](CN(C)S(C)(=O)=O)[C@H](C)CN([C@@H](C)CO)C(=O)c2cc(NC(=O)NC3CCCCC3)ccc2O1	-17.4	-8.9	.	0.7	.	-3.0
CC(C)c1ccc(NC(=O)c2n[nH]c(=O)c3ccccc23)cc1	6.5	108.0*	6.4	.	-6.0	-1.2
C[C@@H]1CN([C@H](C)CO)C(=O)c2c(c3ccccc3n2C)-c2ccccc2CO[C@@H]1CN(C)Cc1ccc(Cl)c(Cl)c1	-6.2	-13.4	.	.	.	-2.4
COC(=O)C1=CN(CC2CCCO2)C=C(C(=O)OC)C1c1ccsc1 (stereo not given)	.	4.0	4.2	3.2	-5.5	.
COCC(=O)N1CC(=O)N2[C@@H](CO)[C@H](c3ccc(-c4ccncc4)cc3)[C@@H]2C1	3.8	102.2*	.	.	.	1.4
COc1ccc(S(=O)(=O)Nc2ccc3c(c2)CC(=O)N([C@H](C)CO)C[C@H](C)[C@H](CN(C)S(=O)(=O)c2ccccc2)O3)cc1	.	3.4	.	-0.8	.	.
COc1ccc(CCN=C(N)NS(=O)(=O)c2ccc(F)cc2)cc1	3.0	.	3.5	.	72.5*	2.8
COCCN(C(=O)CSc1ncccn1)c1c(N)n(Cc2ccccc2)c(=O)[nH]c1=O	2.0	.	2.0	-3.7	-1.5	1.0
O=C(O)c1cccnc1SC1CC(=O)N(CCc2ccccc2)C1=O (stereo not given)	2.9	-17.6	3.9	4.2	-7.9	-2.6
Cc1ccc(S(=O)(=O)c2ccc(C)cc2)cc1	6.1	-47.1	-3.4	1.6	-8.5	8.8
C[C@@H]1CN([C@H](C)CO)C(=O)c2cc(NS(=O)(=O)c3ccc(F)cc3)ccc2O[C@H]1CN(C)CC1CC1	-3.1	-2.2	.	-0.3	.	-0.4
COc1ccc2c3c([nH]c2c1)[C@@H](CO)N(Cc1ccccc1OC)CC31CN(S(C)(=O)=O)C1	.	-5.9	.	.	.	.
CSCC[C@H](NC(=O)c1ccc(Br)o1)c1nnc2ccccn12	7.6	42.9*	-0.9	2.8	-2.9	-4.0
C[C@@H]1CN([C@@H](C)CO)C(=O)c2cc(Br)cnc2O[C@H]1CN(C)Cc1ccccc1	-8.5	2.7	.	2.2	.	1.8
CC1(Cc2cccc(F)c2)C(=O)Nc2ccc(-c3cccnc3)cc21 (stereo not given)	0.3	21.2	-14.1	0.7	-9.1	0.0
Cc1cc(NS(=O)(=O)c2ccc(NC(=O)CCCC(=O)O)cc2)nc(C)n1	.	2.5	17.2	4.6	.	.
Cc1ccc(S(=O)(=O)N(C)C)cc1NC(=O)COC(=O)C1(c2ccccc2)CC1	27.8*	.	-2.6	3.6	-4.4	-1.9
CCCCCCCCCCCCCCCC[N+](C)(C)Cc1ccc(F)cc1	-16.4	.	41.2*	.	-16.2	95.9*
CC=Cc1ccc2n(c1=O)C[C@@H]1[C@@H](CO)[C@H](C(=O)N(C)C)[C@H]2N1CC1CCCCC1 (mixture of isomers)	-5.8	.	.	-2.5	.	-1.5
O=C(C[C@H]1C=C[C@H](NS(=O)(=O)c2ccccc2)[C@@H](CO)O1)NCc1ccccc1F	1.3	2.2	.	2.7	.	-0.9
SMILES	ERp5 inh	PGC1a acetyl inh	PDI inh	PglD inh	CaV13 FRET inh	ERAP1 inh
COCC(=O)Nc1ccc2c(c1)[C@H]1C[C@H](CC(=O)NCCN3CCCCC3)O[C@@H](CO)[C@H]1O2	-0.4	7.1	.	3.4	.	2.2
CO[C@H]1CC[C@H]2CCN(C)C(=O)CCCN(C)C(=O)c3cc(C#N)ccc3OC[C@@H]1O2	-2.0	.	.	0.8	.	0.4
COCCNC(=O)C[C@@H]1C=C[C@H](NS(=O)(=O)c2ccc(C)cc2)[C@H](CO)O1	-3.1	7.6	.	5.6	.	3.1
CCC(=O)N(C)C[C@@H]1Oc2cc(-c3ccc(C#N)cc3)ccc2S(=O)(=O)N([C@H](C)CO)C[C@@H]1C	.	0.0	.	2.0	.	0.3
CCOc1ccc2nc(NCCCNC(=O)c3cc(OC)c(OC)c(OC)c3)c(C#N)cc2c1	0.5	?	-0.2	-6.7	+	-36.4
COc1ccc(C2=Nc3ccccc3NC(=O)C2N(Cc2ccc(F)cc2)C(=O)c2ccco2)cc1 (stereo not given)	-0.4	-10.3	.	-2.5	-3.6	1.1
COCC(=O)N1CC(=O)N2[C@H](C1)[C@H](c1ccc(-c3ccccc3)cc1)[C@@H]2CO	0.7	6.7	.	.	.	0.9
Cc1cc(NC(=O)CN2C(=O)c3ccccc3S2(=O)=O)no1	5.8	.	9.2	-3.2	-5.1	32.1*
C[N+](C)(C)CCCNC(=O)c1ccc(/C=N/O)nc1	0.0	.	3.0	.	8.5	108.7*
Cc1cc(C)c2c(=O)[nH]n(C3CCCCCC3)c2n1	3.7	87.9*	2.1	.	-1.6	-2.5
CN(C)CC(=O)Nc1ccc2c(c1)[C@H]1C[C@H](CC(=O)N3CCN(C)CC3)O[C@H](CO)[C@H]1O2	-1.2	-0.6	.	-0.5	.	1.3
O=C1Nc2ccccc2N=C(c2ccccc2)C1N(Cc1ccc(F)cc1)C(=O)c1cccnc1 (stereo not given)	1.9	40.5*	.	-4.9	-5.0	15.9
C[C@H]1CCCCO[C@@H](CN(C)Cc2ccc(C(F)(F)F)cc2)[C@@H](C)CN([C@@H](C)CO)C(=O)c2cc(N(C)C)ccc2O1	4.9	4.5	.	1.3	.	3.7
